Values joined by “and” are separate entries in the source; they are usually repeats but may differ in a detail not shown here. Equal entries are not always repeated. Records with an inconclusive call do not appear. Active and inactive are the calls of the source. Rule for the calls: active = hit-call score of the fitted dose curve at least 0.9, where 1 is the maximum; inconclusive = response in the unintended direction; inactive = score below 0.9.
experiment: TOX21_p53_BLA_p2_viability: Viability Assessment in the Tox21 HCT-116 p53 Agonism Beta-lactamase Assay, Phase 2 (AID 2283591);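 note: compound exposure lasted 16 h at 37 °C; actives lower the ATP signal meaning cytotoxicity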
Procedure, shortened: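 Cytotoxicity readout: CellTiter-Glo ATP luminescence, 30 min at room temperature, after the beta-lactamase read. Cells were HCT116 exposed 16 h at 37C to compounds pin-transferred at 217-fold dilution from DMSO stocks.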

| SMILES | AC50 | outcome |
| --- | --- | --- |
| CC(C)C[C@H](NC(=O)[C@H](Cc1ccccc1)NC(=O)c1cnccn1)B(O)O | 283 nM (active) and 357 nM (active) |  |
| C#CCC(Cc1cnc2nc(N)nc(N)c2n1)c1ccc(C(=O)N[C@@H](CCC(=O)O)C(=O)O)cc1 (some centres undefined) | 0.245 µM (active) |  |
| NC(N)=NCc1cccc(I)c1 |  | inactive |
| O=C(Oc1cccc2cccnc12)c1ccccc1 |  | inactive |
| O=C(Nc1ccc(Cl)c(Cl)c1)C1CC1 |  | inactive |
| Oc1ccc(N=Nc2ccccc2)cc1 |  | inactive |
| COC(=O)C1=C(C)NC(C)=C(C(=O)OCCN2CCN(C(c3ccccc3)c3ccccc3)CC2)C1c1cccc([N+](=O)[O-])c1 (centres undefined) |  | inactive |
| Cc1c(N(C)CS(=O)(=O)O)c(=O)n(-c2ccccc2)n1C |  | inactive |
| N#C/C(=C1/SC[C@@H](c2ccc(Cl)cc2Cl)S1)n1ccnc1 |  | inactive |
| C[C@]12C=CC(=O)C=C1[C@@H](F)C[C@@H]1[C@@H]2[C@@H](O)C[C@@]2(C)[C@H]1CC[C@]2(O)C(=O)CO |  | inactive |
| CCCCCCCCCCCCCC[N+](C)(C)Cc1ccccc1 |  | inactive |
| CN[C@H]1CC[C@@H](c2ccc(Cl)c(Cl)c2)c2ccccc21 | 33.6 µM (active) |  |
| O=C1Nc2ccc(Cl)cc2[C@@](C#CC2CC2)(C(F)(F)F)O1 | 37.1 µM (active) |  |
| CC(=O)Oc1ccc2c(c1)CC[C@@H]1[C@@H]2CC[C@]2(C)[C@@H](O)CC[C@@H]12 |  | inactive |
| CC(C)C[C@H](NC(=O)[C@H](CCc1ccccc1)NC(=O)CN1CCOCC1)C(=O)N[C@@H](Cc1ccccc1)C(=O)N[C@@H](CC(C)C)C(=O)[C@@]1(C)CO1 | 0.757 µM (active) |  |
| CCCCCCCCCCCCCCCCC(C(=O)O)C(O)(CC(=O)O)C(=O)O (centres undefined) |  | inactive |
| COc1cc([C@@H]2c3cc4c(cc3C(O[C@@H]3O[C@@H]5COC(c6cccs6)O[C@H]5[C@H](O)[C@H]3O)C3COC(=O)[C@@H]32)OCO4)cc(OC)c1O (some centres undefined) |  | inactive |
| Cc1cc(-n2c(=O)[nH]c(=O)n(C)c2=O)ccc1Oc1ccc(S(=O)(=O)C(F)(F)F)cc1 |  | inactive |
| NC(=O)n1c(O)c(C(=O)c2cccs2)c2cc(Cl)ccc21 |  | inactive |
| CCC(=C(CC)c1ccc(O)cc1)c1ccc(O)cc1 | 38.3 µM (active) |  |

| SMILES | AC50 | outcome |
| --- | --- | --- |
| CCC(C)n1ncn(-c2ccc(N3CCN(c4ccc(OC[C@H]5CO[C@](Cn6cncn6)(c6ccc(Cl)cc6Cl)O5)cc4)CC3)cc2)c1=O (some centres undefined) |  | inactive |
| C#C[C@]1(O)CC[C@H]2[C@@H]3CCc4cc(OC5CCCC5)ccc4[C@H]3CC[C@@]21C |  | inactive |
| Cc1ccc(/C=N/n2c(-c3ccccc3)csc2=S)cc1 |  | inactive |
| COC(=O)C1=C(C)NC(COC(N)=O)=C(C(=O)OC(C)C)C1c1cccc(Cl)c1Cl (centres undefined) |  | inactive |
| CC(C)(C)CC(C)(C)c1ccc(O)c(Cc2ccc(Cl)cc2Cl)c1 | 23 µM (active) |  |
| Cc1cc(Nc2ccccc2C(=O)O)ccc1Cl |  | inactive |
| COC(=O)C1=C(C)NC(C)=C(C(=O)OCC(C)=O)C1c1ccccc1[N+](=O)[O-] (centres undefined) |  | inactive |
| CCOC(=O)COc1ccc2c(=O)cc(-c3ccccc3)oc2c1 |  | inactive |
| NCCCC[C@H](NC(=O)[C@@H]1CCCN1C(=O)[C@@H]1CSSC[C@H](N)C(=O)N[C@@H](Cc2ccc(O)cc2)C(=O)N[C@@H](Cc2ccccc2)C(=O)N[C@@H](CCC(N)=O)C(=O)N[C@@H](CC(N)=O)C(=O)N1)C(=O)NCC(N)=O |  | inactive |
| COc1cc(C)c(/C=C/C(C)=C/C=C/C(C)=C/C(=O)O)c(C)c1C |  | inactive |
| NC(=O)C(=O)NN=Cc1ccc([N+](=O)[O-])o1 |  | inactive |
| C[C@@H](NCCCc1cccc(C(F)(F)F)c1)c1cccc2ccccc12 | 21.4 µM (active) |  |
| COCCOC(=O)C1=C(C)NC(C)=C(C(=O)OC/C=C/c2ccccc2)C1c1cccc([N+](=O)[O-])c1 (centres undefined) |  | inactive |
| COc1ccc(C(=O)CC(=O)c2ccc(C(C)(C)C)cc2)cc1 |  | inactive |
| Cc1ccc2c(Cl)cc(Cl)c(O)c2n1 | 7.81 µM (active) |  |
| OC[C@]1(O)OC[C@@H](O)[C@H](O)[C@@H]1O |  | inactive |
| CCN(CC)CCNC(=O)c1c(C)[nH]c(/C=C2\C(=O)Nc3ccc(F)cc32)c1C |  | inactive |
| CC(C)=CCC1=C(O)c2ccccc2C(=O)C1=O |  | inactive |
| C=C1C(CCl)(CCl)C2(Cl)C(Cl)C(Cl)C1(Cl)C2(Cl)Cl (centres undefined) | 50.6 µM (active) and 13.5 µM (active) |  |

From PubChem BioAssay (EPA / NIEHS)
